# Source: PubChem BioAssay (NCATS)
# Results filed as inconclusive are left out. A number with no mark means an inactive call. Calls come from the whole dose curve; as a rule, active = well fitted cell-killing curve with a large enough effect; inconclusive = small, poorly fitted or top-dose-only effect, or effect the other way; inactive = flat fitted curve, though single readings scatter.
# Test system: CAOV3
# Experiment: Primary qHTS to identify gynecologic anti-cancer compounds using libraries of approved drugs and bioactive compounds (AID 1345084); note: nearly all actives have a fitted effect of over 55% in size
# Conditions: Gynecologic cancer cell panel viability, ATPlite luminescence, 48 h; series mostly up to 57.5 µM; activity change, negative = cytotoxicity: at the top concentration
# How it was run: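 Cell viability after 48 h drug treatment, ATPlite luminescence readout; five doses.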
# % is set by controls: 0 for no effect and ±100 for the full control effect.
row,Compound,"activity change, negative = cytotoxicity"
1,CCNC1(C(N)=O)CN(c2nc(C)nc3c(-c4ccc(Cl)cc4)c(-c4ccccc4Cl)nn23)C1,-18.4%
2,O=C([C@@H]1CCCN(c2ccc3[nH]c(C4(n5cc(Cl)cn5)CC4)nc3n2)C1)N1CCCC1,-5.83%
3,Cn1ccc(NC(=O)c2cc(Oc3ccc(C(=O)N4CCC4)c(F)c3)c3c(c2)OC(C)(C)C3)n1,-1.36%
4,CC1(CO)CC2C(O)C3=C(CC(C)(O)C2C1)C(=O)OC3 (stereo not drawn),-12.5%
5,C[C@@H]1O[C@@H](O[C@H]2[C@@H]3C=CO[C@@H](O[C@@H]4O[C@H](CO)[C@@H](O)[C@H](O)[C@H]4O)[C@@H]3[C@@]3(CO)O[C@@H]23)[C@H](O)[C@H](OC(=O)/C=C/c2ccccc2)[C@H]1O,-10.3% [at 25.3 µM]
6,CC(=O)O[C@@H]1CC2C(/C=C(\C)C(=O)[C@@]3(O)C[C@@H](C)[C@H](OC(=O)c4ccccc4)C3/C=C/1C)C2(C)C (stereo partly drawn),2.05% [at 25.3 µM]
7,COCCCNC(=O)c1ccc(Cn2c(=O)c3ccccc3n(Cc3ccc(C(C)C)cc3)c2=O)cc1,18.5%
8,Cc1ccc(C(C)C)c(O[C@@H]2O[C@H](CO)[C@@H](O)[C@H](O)[C@H]2O)c1,-5.74% [at 38.5 µM]
9,O=C(Nc1ccccc1)N1CCC(Cc2cnc3ccccc3c2)CC1,17.6%
10,CN(C)CCOc1cc(NS(=O)(=O)c2c(Cl)cc(C(F)(F)F)cc2Cl)ccc1Cl,-3.91%
11,COc1ccc(NC(=O)C2C[C@H](C)CC[C@H]2C(C)C)cc1 (stereo partly drawn),-2.17%
12,Cc1noc(-c2ccc(-c3ccc(CC(=O)O)cc3)cc2)c1NC(=O)O[C@H](C)c1ccccc1Cl,5.18%
13,Cc1cccc(N2CCN(C(=O)c3cc(S(=O)(=O)N(C)C)ccc3N3CCCC3)CC2)c1C,24.5%
